Assay results taken from PubChem BioAssay (EPA / NIEHS).
Records with an inconclusive call do not appear. Activity calls are given as the source filed them. Rule for the calls: active = hit-call score of the fitted dose curve at least 0.9, where 1 is the maximum; inconclusive = response in the unintended direction; inactive = score below 0.9.

Assays:
[1] = biological target: human Protein Tyrosine Phosphatase Receptor Type M (PTPRM), PTPRM (gene 5797) (UniProt P28827); assay: NVS_ENZ_hPTPRM: NovaScreen (NVS) Enzymatic Assay for human Protein Tyrosine Phosphatase Receptor Type M (PTPRM) (AID 2283215)
Chain of human Protein Tyrosine Phosphatase Receptor Type M (PTPRM), PTPRM (gene 5797) (P28827 whole entry, looked up): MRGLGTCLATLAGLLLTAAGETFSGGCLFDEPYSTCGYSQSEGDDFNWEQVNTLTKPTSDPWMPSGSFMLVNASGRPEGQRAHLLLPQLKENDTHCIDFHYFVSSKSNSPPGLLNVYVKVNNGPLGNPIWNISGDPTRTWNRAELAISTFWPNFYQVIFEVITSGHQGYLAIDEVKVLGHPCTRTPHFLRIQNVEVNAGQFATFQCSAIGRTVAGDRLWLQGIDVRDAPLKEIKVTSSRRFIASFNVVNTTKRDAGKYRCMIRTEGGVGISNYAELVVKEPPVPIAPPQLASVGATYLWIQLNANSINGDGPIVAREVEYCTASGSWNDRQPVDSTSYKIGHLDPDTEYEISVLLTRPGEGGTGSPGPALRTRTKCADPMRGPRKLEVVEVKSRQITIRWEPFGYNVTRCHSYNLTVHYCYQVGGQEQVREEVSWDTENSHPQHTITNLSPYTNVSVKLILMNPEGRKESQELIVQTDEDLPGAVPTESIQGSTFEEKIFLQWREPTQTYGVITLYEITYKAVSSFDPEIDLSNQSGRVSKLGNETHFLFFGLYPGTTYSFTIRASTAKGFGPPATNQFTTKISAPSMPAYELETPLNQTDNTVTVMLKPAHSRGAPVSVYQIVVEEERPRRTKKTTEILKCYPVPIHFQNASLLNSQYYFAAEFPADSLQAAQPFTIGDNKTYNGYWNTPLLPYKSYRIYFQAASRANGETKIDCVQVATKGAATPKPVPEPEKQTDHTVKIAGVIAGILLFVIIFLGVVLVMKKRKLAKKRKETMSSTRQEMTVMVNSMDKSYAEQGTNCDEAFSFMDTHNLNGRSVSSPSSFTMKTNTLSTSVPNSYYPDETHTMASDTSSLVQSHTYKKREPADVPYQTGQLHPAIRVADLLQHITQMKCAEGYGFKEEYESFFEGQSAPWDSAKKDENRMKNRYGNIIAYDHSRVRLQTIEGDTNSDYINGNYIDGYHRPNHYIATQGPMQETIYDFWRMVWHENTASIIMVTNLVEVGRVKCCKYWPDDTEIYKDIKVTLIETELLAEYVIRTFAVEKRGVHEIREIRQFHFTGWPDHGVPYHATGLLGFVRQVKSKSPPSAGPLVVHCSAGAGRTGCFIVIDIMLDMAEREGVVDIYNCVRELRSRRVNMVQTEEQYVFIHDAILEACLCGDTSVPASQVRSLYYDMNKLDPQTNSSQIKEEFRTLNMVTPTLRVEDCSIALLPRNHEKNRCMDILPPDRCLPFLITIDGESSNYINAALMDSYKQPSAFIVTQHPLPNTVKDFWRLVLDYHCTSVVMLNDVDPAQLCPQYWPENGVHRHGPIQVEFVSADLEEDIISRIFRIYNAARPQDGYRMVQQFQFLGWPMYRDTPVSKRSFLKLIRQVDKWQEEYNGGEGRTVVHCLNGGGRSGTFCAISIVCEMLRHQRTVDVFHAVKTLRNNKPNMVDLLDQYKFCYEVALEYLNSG
Method in brief: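 Cell-free recombinant PTPRM with fluorogenic substrate; product separated from substrate by electrophoretic mobility shift and read by fluorescence, 1.33 h after dosing. Primary screen single concentration (25 uM) in duplicate; actives retested in concentration series; loss of signal versus DMSO.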

[2] = biological target: human Sirtuin 3 (SIRT3), SIRT3 (gene 23410) (UniProt Q9NTG7); assay: NVS_ENZ_hSIRT3: NovaScreen (NVS) Enzymatic Assay for human Sirtuin 3 (SIRT3) (AID 2283222)
Chain of human Sirtuin 3 (SIRT3), SIRT3 (gene 23410) (Q9NTG7 whole entry, looked up): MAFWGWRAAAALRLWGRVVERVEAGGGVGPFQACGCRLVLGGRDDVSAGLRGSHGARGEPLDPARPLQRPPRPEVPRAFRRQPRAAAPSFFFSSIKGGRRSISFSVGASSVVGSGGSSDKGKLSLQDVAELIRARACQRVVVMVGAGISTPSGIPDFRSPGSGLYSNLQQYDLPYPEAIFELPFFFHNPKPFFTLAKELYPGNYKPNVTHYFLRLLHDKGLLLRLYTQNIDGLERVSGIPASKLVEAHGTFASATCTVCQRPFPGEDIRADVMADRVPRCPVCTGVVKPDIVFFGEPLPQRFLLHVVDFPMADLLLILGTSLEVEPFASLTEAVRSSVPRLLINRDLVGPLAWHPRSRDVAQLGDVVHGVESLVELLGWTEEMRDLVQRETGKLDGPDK
Method in brief: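 Cell-free enzyme assay with recombinant protein and fluorescent substrate, product separated by electrophoretic mobility shift; read 1 hour after dosing. Screened in duplicate at 25 uM, then singleton concentration-response up to 50 uM; loss of signal versus DMSO.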

[3] = biological target: human Protein Tyrosine Phosphatase Non-receptor Type 6 (PTPN6), PTPN6 (gene 5777) (UniProt P29350); assay: NVS_ENZ_hPTPN6: NovaScreen (NVS) Enzymatic Assay for human Protein Tyrosine Phosphatase Non-receptor Type 6 (PTPN6) (AID 2283210)
Chain of human Protein Tyrosine Phosphatase Non-receptor Type 6 (PTPN6), PTPN6 (gene 5777) (P29350 whole entry, looked up): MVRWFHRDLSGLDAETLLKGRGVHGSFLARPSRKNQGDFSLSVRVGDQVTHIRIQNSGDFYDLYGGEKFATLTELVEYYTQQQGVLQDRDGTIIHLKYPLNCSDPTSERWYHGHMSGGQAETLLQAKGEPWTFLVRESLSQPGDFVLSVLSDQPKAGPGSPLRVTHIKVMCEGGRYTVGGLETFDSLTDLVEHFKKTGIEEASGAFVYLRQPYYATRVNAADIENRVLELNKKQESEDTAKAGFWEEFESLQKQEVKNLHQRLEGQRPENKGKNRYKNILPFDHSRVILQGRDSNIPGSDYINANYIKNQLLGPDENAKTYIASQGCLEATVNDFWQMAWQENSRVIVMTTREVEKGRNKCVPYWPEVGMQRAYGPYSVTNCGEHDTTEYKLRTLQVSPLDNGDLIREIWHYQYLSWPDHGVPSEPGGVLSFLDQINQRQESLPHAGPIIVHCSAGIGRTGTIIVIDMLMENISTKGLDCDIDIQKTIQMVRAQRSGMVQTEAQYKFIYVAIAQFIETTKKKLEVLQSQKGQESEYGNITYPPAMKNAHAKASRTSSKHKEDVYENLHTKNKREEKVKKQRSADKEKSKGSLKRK
Method in brief: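 Cell-free assay with recombinant PTPN6 expressed in SF9 cells, fluorescent substrate, product separated from substrate by electrophoretic mobility shift; read 1.33 hours after dosing. Primary screen in duplicate at 25 uM, actives retested in concentration series; DMSO baseline.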

[4] = biological target: Tyrosine-protein phosphatase non-receptor type 13 (Homo sapiens) (UniProt Q12923); assay: NVS_ENZ_hPTPN13: NovaScreen (NVS) Enzymatic Assay for human Protein Tyrosine Phosphatase Non-receptor Type 13 (PTPN13) (AID 2283205)
Method in brief: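 Cell-free assay of recombinant human PTPN13 with a fluorescent substrate, product separated by electrophoretic mobility shift and read 0.5 h after dosing. Primary screen at 25 uM in duplicate, then concentration-response up to 50 uM. Loss of signal fitted against DMSO.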

[5] = biological target: Tyrosine-protein phosphatase non-receptor type 14 (Homo sapiens) (UniProt Q15678); assay: NVS_ENZ_hPTPN14: NovaScreen (NVS) Enzymatic Assay for human Protein Tyrosine Phosphatase Non-receptor Type 14 (PTPN14) (AID 2283206)
Chain of Tyrosine-protein phosphatase non-receptor type 14 (Homo sapiens) (Q15678 whole entry, looked up): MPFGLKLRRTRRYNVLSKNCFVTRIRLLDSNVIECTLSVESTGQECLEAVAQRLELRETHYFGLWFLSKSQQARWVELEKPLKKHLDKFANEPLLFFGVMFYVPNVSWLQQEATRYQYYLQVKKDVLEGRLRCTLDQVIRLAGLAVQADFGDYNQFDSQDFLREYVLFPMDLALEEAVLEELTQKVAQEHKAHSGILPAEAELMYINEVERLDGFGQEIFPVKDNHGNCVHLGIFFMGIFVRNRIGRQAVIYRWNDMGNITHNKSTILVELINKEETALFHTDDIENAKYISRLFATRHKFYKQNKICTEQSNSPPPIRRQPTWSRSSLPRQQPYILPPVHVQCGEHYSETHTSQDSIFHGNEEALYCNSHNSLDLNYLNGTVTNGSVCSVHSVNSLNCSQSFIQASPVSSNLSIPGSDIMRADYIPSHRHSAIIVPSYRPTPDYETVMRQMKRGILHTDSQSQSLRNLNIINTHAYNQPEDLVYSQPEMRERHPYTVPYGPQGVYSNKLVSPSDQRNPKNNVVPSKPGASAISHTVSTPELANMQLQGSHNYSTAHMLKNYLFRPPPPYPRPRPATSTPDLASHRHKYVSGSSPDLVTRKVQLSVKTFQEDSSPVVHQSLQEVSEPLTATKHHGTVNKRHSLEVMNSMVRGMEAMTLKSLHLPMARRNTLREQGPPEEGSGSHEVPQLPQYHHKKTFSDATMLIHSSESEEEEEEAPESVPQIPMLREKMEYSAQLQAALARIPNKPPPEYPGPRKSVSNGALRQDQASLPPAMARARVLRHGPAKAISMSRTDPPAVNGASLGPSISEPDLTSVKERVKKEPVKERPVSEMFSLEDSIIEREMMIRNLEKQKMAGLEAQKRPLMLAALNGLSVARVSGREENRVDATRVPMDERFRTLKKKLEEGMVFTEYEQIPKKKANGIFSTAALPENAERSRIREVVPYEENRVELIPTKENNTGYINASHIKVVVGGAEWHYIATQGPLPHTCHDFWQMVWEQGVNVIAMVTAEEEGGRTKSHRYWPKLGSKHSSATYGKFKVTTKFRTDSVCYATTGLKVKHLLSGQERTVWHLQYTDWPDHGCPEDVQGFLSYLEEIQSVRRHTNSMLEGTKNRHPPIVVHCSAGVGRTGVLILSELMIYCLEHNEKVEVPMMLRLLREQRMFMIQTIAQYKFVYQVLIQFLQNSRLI
Method in brief: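 Cell-free recombinant human PTPN14 with fluorescent substrate, read 0.5 h after dosing by fluorescence and electrophoretic mobility shift separating substrate from product. Primary screen at 25 uM in duplicate; hits run to 50 uM maximum; loss of signal versus DMSO.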

[6] = biological target: human Protein Tyrosine Phosphatase Receptor Type F (PTPRF), PTPRF (gene 5792) (UniProt P10586); assay: NVS_ENZ_hPTPRF: NovaScreen (NVS) Enzymatic Assay for human Protein Tyrosine Phosphatase Receptor Type F (PTPRF) (AID 2283213)
Method in brief: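 Cell-free fluorescence enzyme assay with recombinant protein and substrate; product separated by electrophoretic mobility shift. Read 1 h after dosing, single 25 uM duplicate screen, then concentration-response up to 50 uM; loss of signal vs DMSO.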

[7] = biological target: human Protein Tyrosine Phosphatase Non-receptor Type 1 (PTPN1), PTPN1 (gene 5770) (UniProt P18031); assay: NVS_ENZ_hPTPN1: NovaScreen (NVS) Enzymatic Assay for human Protein Tyrosine Phosphatase Non-receptor Type 1 (PTPN1) (AID 2283201)
Chain of human Protein Tyrosine Phosphatase Non-receptor Type 1 (PTPN1), PTPN1 (gene 5770) (P18031 whole entry, looked up): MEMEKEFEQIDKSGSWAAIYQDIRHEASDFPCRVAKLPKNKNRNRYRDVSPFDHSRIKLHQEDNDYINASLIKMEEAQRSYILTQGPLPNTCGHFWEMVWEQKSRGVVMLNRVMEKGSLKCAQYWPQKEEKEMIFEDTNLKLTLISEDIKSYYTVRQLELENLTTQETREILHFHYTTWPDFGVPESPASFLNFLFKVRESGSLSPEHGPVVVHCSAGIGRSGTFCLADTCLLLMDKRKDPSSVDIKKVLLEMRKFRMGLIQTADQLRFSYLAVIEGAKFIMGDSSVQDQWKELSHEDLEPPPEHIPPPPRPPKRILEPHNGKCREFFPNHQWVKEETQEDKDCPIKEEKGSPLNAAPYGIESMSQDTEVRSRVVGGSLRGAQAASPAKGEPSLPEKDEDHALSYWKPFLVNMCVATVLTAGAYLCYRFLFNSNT
Method in brief: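 Cell-free fluorogenic-substrate activity assay on recombinant enzyme, read 1.33 h after dosing by fluorescence and electrophoretic mobility shift; loss of signal vs DMSO baseline. Primary screen in duplicate at 25 uM, hits then run in concentration-response up to 50 uM.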

[8] = biological target: Tyrosine-protein phosphatase non-receptor type 11 (Homo sapiens) (UniProt Q06124); assay: NVS_ENZ_hPTPN11: NovaScreen (NVS) Enzymatic Assay for human Protein Tyrosine Phosphatase Non-receptor Type 11 (PTPN11) (AID 2283202)
Chain of Tyrosine-protein phosphatase non-receptor type 11 (Homo sapiens) (Q06124 whole entry, looked up): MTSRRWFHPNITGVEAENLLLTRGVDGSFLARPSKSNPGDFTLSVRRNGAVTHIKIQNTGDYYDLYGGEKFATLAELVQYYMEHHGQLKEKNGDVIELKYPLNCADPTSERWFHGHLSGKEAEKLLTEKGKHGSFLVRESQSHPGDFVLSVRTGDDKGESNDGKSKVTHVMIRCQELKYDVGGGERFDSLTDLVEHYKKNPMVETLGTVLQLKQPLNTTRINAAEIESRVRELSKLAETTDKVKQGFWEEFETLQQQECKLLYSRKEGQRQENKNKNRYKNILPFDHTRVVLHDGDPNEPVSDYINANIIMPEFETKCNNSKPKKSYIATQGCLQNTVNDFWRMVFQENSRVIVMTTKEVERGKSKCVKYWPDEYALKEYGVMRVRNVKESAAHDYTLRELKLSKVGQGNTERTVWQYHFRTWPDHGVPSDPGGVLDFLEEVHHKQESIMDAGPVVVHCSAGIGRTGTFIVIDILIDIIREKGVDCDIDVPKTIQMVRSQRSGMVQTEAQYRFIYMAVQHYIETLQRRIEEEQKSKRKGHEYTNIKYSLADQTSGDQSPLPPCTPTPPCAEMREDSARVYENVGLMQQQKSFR
Method in brief: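 Recombinant human PTPN11 activity on a fluorescent substrate, with substrate/product separated by electrophoretic mobility shift; read 0.5 h after dosing, loss of signal vs DMSO. Duplicate 25 uM screen, then concentration-response up to 50 uM.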

[9] = biological target: human Sirtuin 2 (SIRT2), SIRT2 (gene 22933) (UniProt Q8IXJ6); assay: NVS_ENZ_hSIRT2: NovaScreen (NVS) Enzymatic Assay for human Sirtuin 2 (SIRT2) (AID 2283217)
Chain of human Sirtuin 2 (SIRT2), SIRT2 (gene 22933) (Q8IXJ6 whole entry, looked up): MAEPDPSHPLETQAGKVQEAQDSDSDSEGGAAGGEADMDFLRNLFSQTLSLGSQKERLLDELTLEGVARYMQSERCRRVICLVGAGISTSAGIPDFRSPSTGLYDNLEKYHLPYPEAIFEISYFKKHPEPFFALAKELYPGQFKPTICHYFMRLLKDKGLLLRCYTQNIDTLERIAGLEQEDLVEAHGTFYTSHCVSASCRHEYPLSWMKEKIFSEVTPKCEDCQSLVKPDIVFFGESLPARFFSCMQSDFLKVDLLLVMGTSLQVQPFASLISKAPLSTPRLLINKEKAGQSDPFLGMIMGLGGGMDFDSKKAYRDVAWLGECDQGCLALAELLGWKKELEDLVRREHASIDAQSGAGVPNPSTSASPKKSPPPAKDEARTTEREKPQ
Method in brief: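 Cell-free recombinant human SIRT2, fluorescent substrate with product separated by electrophoretic mobility shift, 1 hr. Screened in duplicate at 25 uM; hits rerun singly in concentration-response up to 50 uM, relative to DMSO.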

[10] = biological target: human Sirtuin 1 (SIRT1), SIRT1 (gene 23411) (UniProt Q96EB6); assay: NVS_ENZ_hSIRT1: NovaScreen (NVS) Enzymatic Assay for human Sirtuin 1 (SIRT1) (AID 2283219)
Description: NVS_ENZ_hSIRT1 is a biochemical, single-readout assay that uses extracted gene-proteins in a cell-free assay. Measurements were taken 1 hour after chemical dosing in a 384-well plate.NVS_ENZ_hSIRT1 is one of one assay component(s) measured or calculated from the NVS_ENZ_hSIRT1 assay. It is designed to make measurements of enzyme activity, a form of enzyme reporter, as detected with fluorescence intensity signals by Fluorescence and electrophoretic mobility shift technology.Data from the assay component NVS_ENZ_hSIRT1 was analyzed into 1 assay endpoint. This assay endpoint, NVS_ENZ_hSIRT1, was analyzed in the positive analysis fitting direction relative to DMSO as the negative control and baseline of activity. Using a type of enzyme reporter, loss-of-signal activity can be used to understand changes in the enzymatic activity as they relate to the gene SIRT1. Furthermore, this assay endpoint can be referred to as a primary readout, because this assay has produced multiple assay endpoints where this one serves a enzymatic activity function. To generalize the intended target to other relatable targets, this assay endpoint is annotated to the hydrolase intended target family, where the subfamily is protein deacetylase. […]

With `C[C@]12CC[C@@H]3c4ccc(O)cc4CC[C@H]3[C@@H]1CC[C@@H]2O` the outcome [1] was “inactive” and the outcome [2] was “inactive”.
With `CCCCOCCOCCO` the outcome [3] was “inactive”.
For `CC/C(=C(\c1ccccc1)c1ccc(OCCN(C)C)cc1)c1ccccc1`, the AC50 [4] was 12.1 µM (active), the outcome [5] was “inactive” and the outcome [6] was “inactive”. The AC50 [1] was 13.9 µM (active) and the outcome [2] was “inactive”.
With `O=C(c1ccc(OCCN2CCCCC2)cc1)c1c(-c2ccc(O)cc2)sc2cc(O)ccc12` the AC50 [7] was 5.48 µM (active), the AC50 [8] was 28 µM (active) and the AC50 [4] was 30.9 µM (active). For the same compound, the outcome [5] was “inactive”, the AC50 [1] was 37.9 µM (active) and the outcome [9] was “inactive”. The AC50 [10] was 17.8 µM (active) and the AC50 [2] was 17.4 µM (active).
